PrP UTR inh: inhibition of PrP 5' UTR reporter expression. AID 488862, 2010. inhibition, % (no concentration beside the values). 0.35% of 340,000 active. cell-based PrP 5' UTR mRNA reporter, plate reader; in the data active = inhibition above about 52%; also: 0 = median of the neutral control wells
Yp Topo-I inh: Yersinia pestis topoisomerase I inhibitors, primary screen, biochemical, cleavage product accumulation, plate reader, single point; DNA topoisomerase I (Yersinia pestis CO92); 0.064% of 360,000 active; activity, % at 10 µM; Y. pestis Topo-I cleavage product accumulation; AID 504884, 2011; in the data active = activity above about 50%, passing the limit was not always enough; inconclusive = no clear call, values can overlap the other calls
TcdB inh: TcdB glycohydrolase inhibitors, primary screen, biochemical, single point, plate reader. Toxin B (Clostridioides difficile), P18177. TcdB glycohydrolase enzymatic assay. inhibition, % at 9.99 µM. 0.24% of 350,000 active. AID 652162, 2013; in the data active = inhibition above about 10%
Target sequence (P18177 whole entry, looked up): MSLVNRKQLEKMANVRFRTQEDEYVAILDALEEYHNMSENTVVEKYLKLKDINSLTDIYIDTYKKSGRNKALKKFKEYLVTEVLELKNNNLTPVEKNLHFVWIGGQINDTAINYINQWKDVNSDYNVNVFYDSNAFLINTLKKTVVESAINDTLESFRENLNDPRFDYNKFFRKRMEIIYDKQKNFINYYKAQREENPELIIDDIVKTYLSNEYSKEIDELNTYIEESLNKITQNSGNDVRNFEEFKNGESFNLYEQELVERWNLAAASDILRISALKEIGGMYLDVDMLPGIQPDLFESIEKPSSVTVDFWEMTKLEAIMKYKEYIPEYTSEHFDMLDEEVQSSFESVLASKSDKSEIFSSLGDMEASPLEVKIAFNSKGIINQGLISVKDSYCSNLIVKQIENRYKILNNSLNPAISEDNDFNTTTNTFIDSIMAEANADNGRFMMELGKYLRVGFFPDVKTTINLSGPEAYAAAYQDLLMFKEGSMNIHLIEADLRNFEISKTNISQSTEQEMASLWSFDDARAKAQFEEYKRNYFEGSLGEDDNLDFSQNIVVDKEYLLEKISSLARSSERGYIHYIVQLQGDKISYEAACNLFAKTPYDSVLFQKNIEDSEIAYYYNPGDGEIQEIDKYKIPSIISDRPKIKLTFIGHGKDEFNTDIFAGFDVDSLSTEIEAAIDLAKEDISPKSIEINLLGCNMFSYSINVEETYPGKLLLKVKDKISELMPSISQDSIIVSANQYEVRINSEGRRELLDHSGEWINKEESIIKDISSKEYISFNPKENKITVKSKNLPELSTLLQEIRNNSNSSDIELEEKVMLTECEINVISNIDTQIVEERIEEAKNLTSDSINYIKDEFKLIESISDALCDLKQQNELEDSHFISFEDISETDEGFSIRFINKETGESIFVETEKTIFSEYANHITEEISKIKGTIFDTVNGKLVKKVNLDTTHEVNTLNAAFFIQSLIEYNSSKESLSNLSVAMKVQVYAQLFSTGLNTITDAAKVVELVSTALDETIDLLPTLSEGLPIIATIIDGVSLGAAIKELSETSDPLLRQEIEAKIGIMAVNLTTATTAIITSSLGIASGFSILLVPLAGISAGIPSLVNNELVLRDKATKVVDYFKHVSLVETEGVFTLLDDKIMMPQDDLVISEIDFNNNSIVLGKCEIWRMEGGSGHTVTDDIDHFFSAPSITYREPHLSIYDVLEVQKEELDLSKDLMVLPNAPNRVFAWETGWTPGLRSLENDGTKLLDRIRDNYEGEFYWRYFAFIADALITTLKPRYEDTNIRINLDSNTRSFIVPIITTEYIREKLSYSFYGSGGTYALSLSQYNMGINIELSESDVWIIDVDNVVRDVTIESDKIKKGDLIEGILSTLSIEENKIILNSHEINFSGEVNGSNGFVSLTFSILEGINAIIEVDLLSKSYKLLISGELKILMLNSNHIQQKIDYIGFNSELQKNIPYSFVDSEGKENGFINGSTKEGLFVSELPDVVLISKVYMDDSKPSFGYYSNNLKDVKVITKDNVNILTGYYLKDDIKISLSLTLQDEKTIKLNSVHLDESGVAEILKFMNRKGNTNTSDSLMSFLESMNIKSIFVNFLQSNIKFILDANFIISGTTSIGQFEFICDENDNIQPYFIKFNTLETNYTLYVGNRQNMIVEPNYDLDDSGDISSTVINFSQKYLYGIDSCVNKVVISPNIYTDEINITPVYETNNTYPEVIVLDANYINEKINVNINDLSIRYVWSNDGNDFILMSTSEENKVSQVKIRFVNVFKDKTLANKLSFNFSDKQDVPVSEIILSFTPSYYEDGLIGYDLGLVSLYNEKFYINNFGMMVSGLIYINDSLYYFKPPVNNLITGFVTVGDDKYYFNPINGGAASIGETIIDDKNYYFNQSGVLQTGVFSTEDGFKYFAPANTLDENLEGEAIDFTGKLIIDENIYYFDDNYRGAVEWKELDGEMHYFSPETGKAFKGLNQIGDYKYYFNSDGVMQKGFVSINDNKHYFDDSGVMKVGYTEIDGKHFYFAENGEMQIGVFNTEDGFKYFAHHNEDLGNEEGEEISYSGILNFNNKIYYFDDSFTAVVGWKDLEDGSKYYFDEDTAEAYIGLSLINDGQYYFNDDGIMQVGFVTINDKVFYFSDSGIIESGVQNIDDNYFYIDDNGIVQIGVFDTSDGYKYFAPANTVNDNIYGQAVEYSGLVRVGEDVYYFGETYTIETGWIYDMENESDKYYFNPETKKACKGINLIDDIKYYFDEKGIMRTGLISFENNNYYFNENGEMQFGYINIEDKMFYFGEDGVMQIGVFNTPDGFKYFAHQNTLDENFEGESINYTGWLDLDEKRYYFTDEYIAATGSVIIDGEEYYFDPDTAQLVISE
BioA inh: M. tuberculosis BioA enzyme inhibitors, primary screen, biochemical, plate reader, single point, HTS | 7,8-diaminopelargonic acid synthase BioA (Mycobacterium tuberculosis) | purified M. tuberculosis BioA enzyme | inhibition, % at 9.99 µM | 0.096% of 360,000 active | AID 602481, 2012; in the data active = inhibition above about 40%; inconclusive = no clear call, values can overlap the other calls
PrP 5UTR single: prion 5' UTR mRNA inhibition, cherry-pick retest; 48% of 1,100 active; shares compounds with PrP UTR inh; inhibition, % at 2.5 µM; cell-based prion protein 5' UTR reporter, plate reader; in the data active = inhibition above about 54%; inconclusive = no clear call, values can overlap the other calls
Active calls of the source: *; ? = inconclusive; . = no result shown. Most compounds without a hit are left out; they make up all but 0.53% or so of the library.

SMILES | PrP UTR inh | Yp Topo-I inh | TcdB inh | BioA inh | PrP 5UTR single
O=C(O)c1ccc(-c2nnc(-c3ccc([N+](=O)[O-])cc3)o2)cc1 | 13.1 | -4.8 | -0.2 | -6.3 | .
CC(C)NC(=O)Nc1cccc2c1O[C@@H](CN(C)Cc1ccc3c(c1)OCO3)[C@@H](C)CN([C@@H](C)CO)C2=O | . | . | -0.7 | . | .
CCOCCOC(=O)c1[nH]c2c(c1C)C(=O)CC(c1ccccc1)C2 (configuration not stated) | 80.8* | -1.6 | 0.5 | 0.1 | 90.5*
CC12CCC3C(CCC4(O)CC(O)CCC34C=NO)C1(O)CCC2C1=COC(=O)C1 (configuration not stated) | 88.7* | 3.5 | 1.0 | . | 85.3*
COc1ccccc1CNC(=O)CCc1cn(C)c2ccccc12 | 66.2* | 7.5 | 1.2 | -1.0 | -0.6
O=C(C[C@@H]1CC[C@H]2[C@@H](COC[C@H](O)CN2Cc2cc(F)ccc2F)O1)NCc1ccccc1 | . | . | 0.9 | 0.4 | .
COc1cc(C2c3[nH]c4ccccc4c3CC3COC(=O)N32)cc(OC)c1O (configuration not stated) | 58.6* | -6.0 | -18.3 | . | 89.7*
CNC[C@@H]1Oc2c(NC(=O)Nc3ccc(C(F)(F)F)cc3)cccc2C(=O)N([C@H](C)CO)C[C@H]1C | . | . | -1.7 | 1.2 | .
O=C(Nc1c(Cl)cc2c(c1Cl)Cc1cc([N+](=O)[O-])ccc1-2)C(Cl)Cl | 81.9* | -21.7 | 1.3 | . | -5.9
COc1cccc(C#Cc2ccc([C@H]3[C@@H](CO)N4C(=O)CN(C(=O)Cc5ccccc5)C[C@H]34)cc2)c1 | . | . | -0.8 | . | .
COCCn1c(C)cc(C2=NNC(=Nc3ccccc3F)SC2)c1C | 67.1* | 3.7 | . | -1.2 | ?
CCOCCOC(=O)c1[nH]c2c(c1C)C(=O)CC(c1cccs1)C2 (configuration not stated) | 65.5* | 5.9 | -0.6 | -1.5 | 87.1*
Cc1ccc(C(=O)CN2C(=O)c3ccccc3S2(=O)=O)cc1 | 65.5* | -2.5 | -3.1 | -0.8 | 74.1*
FC(F)(F)c1ccccc1-n1ccnc1 | 59.5* | -9.4 | 1.3 | 0.5 | -0.1
CCC(=O)N(C)C[C@H]1Oc2cc(-c3cccc(OC)c3)ccc2S(=O)(=O)N([C@@H](C)CO)C[C@H]1C | . | . | -2.6 | 1.2 | .
O=C(COC(=O)c1ccccc1Cl)NCc1cccs1 | . | -3.4 | -2.0 | -2.4 | .
O=C(C1CC(=O)N(c2ccc3c(c2)OCCO3)C1)N1CCN(Cc2ccccc2F)CC1 (configuration not stated) | 85.7* | 10.3 | 1.3 | 2.1 | -8.8
COc1ccc(C2=Nn3c(nnc3-c3ccccc3OC)SC2)cc1OC | 56.0* | 0.2 | . | 9.0 | 77.5*
COC(=O)C1=CO[C@@H](O[C@@H]2O[C@H](CO)[C@@H](O)[C@H](O)[C@H]2O)C2C1C=C[C@@]2(O)CO (some centres not stated) | 75.9* | 26.0 | 0.0 | 1.0 | -29.1
Cc1ccc(NC(=O)C2CCN(S(=O)(=O)c3cccs3)CC2)cc1 | -4.5 | 10.7 | 0.5 | . | .
CCN(C[C@H]1[C@H](c2ccccc2)[C@@H](CO)N1C(C)=O)C(=O)c1ccccn1 | . | . | 1.1 | -2.1 | .
C[C@@H](NC(=O)C[C@H]1CC[C@H](NC(=O)C2CCC2)[C@H](CO)O1)c1ccccc1 | . | . | 0.6 | -1.7 | .
CC1CCN(C(=O)c2ccc(COc3ccccc3Cl)o2)CC1 | 76.5* | 17.3 | . | 1.0 | -6.2
CC(C)(O)/C=C/C(=O)[C@](C)(O)C1[C@H](O)C[C@@]2(C)C3CC=C4C(C[C@H](O)[C@@H](O)C4(C)C)[C@]3(C)C(=O)C[C@]12C (some centres not stated) | 64.6* | 3.8 | . | -0.7 | 74.9*
O=C(N/N=C/c1c[nH]c2ccccc12)c1[nH]c2ccc(Br)cc2c1-c1ccccc1 | 68.4* | -4.4 | -0.7 | -2.8 | 87.5*
SMILES | PrP UTR inh | Yp Topo-I inh | TcdB inh | BioA inh | PrP 5UTR single
C=CCN=C1NN=C(c2cc(C)n(CC=C)c2C)CS1 | 82.7* | -10.2 | 0.5 | . | 78.8*
Cc1ccc(Sc2c(CO)c(-c3ccccc3)nn2C)cc1 | 73.1* | 8.2 | 0.8 | . | 84.4*
CO[C@H]1CN(C)C(=O)c2ccc(NC(=O)NC(C)C)cc2OC[C@@H](C)N(S(C)(=O)=O)C[C@@H]1C | . | . | 1.1 | . | .
O=C(Nc1ccc(N2CCCCC2)cc1)c1ccccn1 | 92.6* | -1.2 | . | . | 89.6*
CN(C)CCCNC(=O)c1ccc(Oc2ccccc2)cc1 | 87.9* | 4.6 | -0.5 | . | -12.0
COc1cc(/C=N/NC(=O)CCNC(=O)c2ccccc2Cl)ccc1O | -58.2 | -3.7 | -2.8 | . | .
Cc1cc(C)c(C#N)c(SCc2nnc(-c3ccccc3)o2)n1 | 67.6* | -13.0 | 1.4 | -1.4 | 67.4*
O=C1ON=C(c2ccccc2[N+](=O)[O-])/C1=C/c1cccc([N+](=O)[O-])c1O | 89.7* | 0.0 | -0.4 | -0.9 | 2.3
Cc1noc(C)c1S(=O)(=O)N(C)C[C@H]1OCCCC[C@H](C)Oc2ccc(NC(=O)Nc3cccc4ccccc34)cc2C(=O)N([C@H](C)CO)C[C@@H]1C | . | . | 0.5 | 1.3 | .
CCOc1ccc(NC(=O)CN(C)C(=O)C2CCCC2)cc1OCC | 82.7* | -11.1 | -2.0 | . | -12.9
CN(C)c1ccc(/C=N/Nc2cccc(C(=O)O)c2)cc1 | 93.2* | -8.1 | -2.0 | -2.4 | 92.1*
Cc1ccc(N2C(=O)c3cccc4c(N)ccc(c34)C2=O)c2cccnc12 | 73.8* | 2.2 | -0.1 | -2.4 | 85.6*
Cc1cc(C)c(C#N)c(SCc2nnc(-c3ccccc3[N+](=O)[O-])o2)n1 | -37.7 | 2.7 | 0.7 | . | .
COc1ccccc1CNC(=O)CN(c1ccc(C)cc1)S(=O)(=O)c1c(C)noc1C | -7.1 | 29.5 | 1.5 | -0.7 | .
C[C@H](CO)N1C[C@H](C)[C@H](CN(C)C(=O)Nc2ccc(F)cc2)Oc2c(NS(C)(=O)=O)cccc2C1=O | . | . | 0.3 | -0.9 | .
O=C(O)c1cccc(N/N=C/c2ccc(-c3ccccc3)cc2)c1 | -5.4 | -2.2 | -2.6 | . | .
COc1ccccc1/C=N/NC(=O)CCSc1ccccc1 | -66.7 | 2.9 | -0.6 | 2.8 | .
C[C@@H](O)C#Cc1ccc([C@H]2[C@@H](CO)N3CCCCN(C(=O)c4ccc(F)cc4)C[C@H]23)cc1 | . | . | 1.2 | 1.2 | .
CCC(=O)N(C)C[C@H]1Oc2cc(C#CC3(O)CCCC3)ccc2S(=O)(=O)N([C@H](C)CO)C[C@H]1C | . | . | -0.1 | 1.3 | .
COc1ccccc1CCc1nnc(CCC(=O)N(C)Cc2cccc3ncccc23)o1 | 57.7* | 19.6 | -0.2 | . | -25.7
Cc1ccc(S(=O)(=O)N2CCCC2C(=O)O)cc1 (configuration not stated) | -13.1 | 5.1 | 0.3 | 0.1 | .
